Screens (PubChem BioAssay)
This is a sample that favours compounds with a hit; in the whole collection about 19% have one here.
DT40 TDP1 no CPT: qHTS for Inhibitors of human tyrosyl-DNA phosphodiesterase 1 (TDP1): qHTS in cells in absence of CPT. Potency, µM (titrated, usually from 46.2 µM), for the others: top-dose activity change, negative = growth inhibition, actives largely listed as inhibitors. 420,000 compounds, 15% hits. AID 686978, 2013. DT40 Tdp1-/- hTDP1 cells, no CPT, ATP luminescence, 48 h; also: potency is read from the fitted curve at half-maximal effect; % is scaled to controls: 0 for no effect and ±100 for the full control effect; nearly all actives have a fitted effect of over 55% in size
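A cellular qHTS used chicken DT40 cells lacking endogenous Tdp1 but carrying stably transfected human TDP1. Compounds were applied without camptothecin, and cell growth kinetics were judged by ATP-dependent luminescence after ≥48 hr.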
ASM inhibitor: inhibitors of human secretory acid sphingomyelinase; P17405; placental ASM, HMU-PC fluorogenic substrate, 60 min; Potency, µM (top dose mostly 57.5 µM), for inactives: at the highest dose activity change, negative = inhibition, most hits filed as inhibitors; 340,000 compounds, 0.006% hits; AID 504937; also: potency is read from the fitted curve at half-maximal effect
Target sequence (P17405 47-631 limits assumed): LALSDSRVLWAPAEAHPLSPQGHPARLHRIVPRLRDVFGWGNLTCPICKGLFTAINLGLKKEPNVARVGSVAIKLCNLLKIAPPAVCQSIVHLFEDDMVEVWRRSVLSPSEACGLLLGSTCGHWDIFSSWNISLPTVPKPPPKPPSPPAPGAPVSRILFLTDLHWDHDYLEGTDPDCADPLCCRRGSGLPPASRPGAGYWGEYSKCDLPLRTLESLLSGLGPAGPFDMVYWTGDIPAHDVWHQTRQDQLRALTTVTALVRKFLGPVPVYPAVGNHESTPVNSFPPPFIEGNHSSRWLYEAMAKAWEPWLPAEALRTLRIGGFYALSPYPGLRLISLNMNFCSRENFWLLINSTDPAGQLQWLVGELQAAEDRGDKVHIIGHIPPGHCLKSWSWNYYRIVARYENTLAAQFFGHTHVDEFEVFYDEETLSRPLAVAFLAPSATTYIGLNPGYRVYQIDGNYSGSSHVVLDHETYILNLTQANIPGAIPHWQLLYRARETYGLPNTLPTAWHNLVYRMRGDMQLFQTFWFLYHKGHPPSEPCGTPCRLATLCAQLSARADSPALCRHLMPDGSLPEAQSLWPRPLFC
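qHTS format. ASM enzyme prepared from human placenta hydrolyses the fluorogenic substrate HMU-PC0 (9 uM final) over 60 min at 37 °C after a 10 min compound preincubation.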
TGFb SMAD3 inh: blocks TGF-b signaling; 410,000 compounds, 1.2% hits; Potency, µM (series often up to 46.1 µM), for inactives: at the highest dose activity, negative = inhibition, actives largely listed as inhibitors; HepG2 CAGA-GFP TGF-b/SMAD3 reporter, GFP fluorescence, 18 h; TGF-beta stimulated, 500 pg/mL final; also: potency is read from the fitted curve at half-maximal effect; % is scaled to controls: 0 for no effect and ±100 for the full control effect; nearly all actives have a fitted effect of over 65% in size
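Per well, imaged GFP fluorescence of HEPG2 CAGA-GFP cells gives the signal; cells get compound, then TGF-beta (500 pg/mL final), 18 h at 37 degrees C; %Activity versus -TGF-beta and +DMSO controls.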
TDP1 cell CPT: DT40-hTDP1 cell growth loss with CPT; chicken DT40 Tdp1-/-;hTDP1 cells + 20 nM CPT, ATP luminescence, 48 h; AID 686979; Potency, µM (series often up to 46.2 µM), inactives show top-dose activity change, negative = growth inhibition, actives largely listed as inhibitors; 420,000 compounds, 12% hits; also: potency is read from the fitted curve at half-maximal effect; % is scaled to controls: 0 for no effect and ±100 for the full control effect; nearly all actives have a fitted effect of over 55% in size
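Chicken DT40 Tdp1-/- cells complemented with human TDP1, 400 cells/well, exposed to compounds plus 20 nM camptothecin for at least 48 h at 37 C; viability read as ATP content by CellTiter-Glo luminescence.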
HepG2 viability: kills HepG2 cells in TGF-b inhibitor counter-screen; HepG2 CAGA-GFP viability, ATP luminescence, 18 h; Potency, µM (highest dose often 46.1 µM), for the others: at the highest dose activity change, negative = cytotoxicity, usual class: cytotoxic; 410,000 compounds, 0.76% hits; also: potency is read from the fitted curve at half-maximal effect
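CellTiter-Glo luminescence gave cytotoxicity after 18 hours at 37 degrees C. The cells were HepG2 CAGA-GFP in 1% FBS DMEM, stimulated with 500 pg/mL TGF-beta after compound addition. %Activity was normalised to no-cell wells (complete cell-killing) and DMSO (no toxicity), and curves were fitted and classified.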
IL1B secr inh: blocks inflammasome-driven IL-1 beta release | activity change, % at 57.5 µM | THP-1 LPS/ATP IL-1B secretion, AlphaLISA, 16 h; stronger effect = lower value | 360,000 compounds, 4.7% hits | AID 743279; in the data active = activity change below about -50%; inconclusive = mostly about -30% to -49%; also: % is scaled to controls: 0 for no effect and ±100 for the full control effect
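Secreted IL-1B measured by AlphaLISA bead assay after 16 h compound exposure of THP-1 cells; compounds (final up to 57.5 uM) added 1 h before LPS (250 ng/mL) and ATP (1.25 mM) stimulation; lower signal means less secretion.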
An asterisk follows results filed as active; i = inactive; ? = inconclusive; . = no result given; [ ] = remark or other dose. Unless noted, calls follow the shape of the dose curve; as a rule, active = well fitted curve in the direction sought with a large enough effect; inconclusive = small, poorly fitted or top-dose-only effect, or another doubt; inactive = no such curve, though single readings can be large; an effect the other way counts as inactive or inconclusive.

SMILES	DT40 TDP1 no CPT	ASM inhibitor	TGFb SMAD3 inh	TDP1 cell CPT	HepG2 viability	IL1B secr inh
CCCCCn1c(=O)c(C(=O)NCCc2ccccc2)c(O)c2ccccc21	?	-4%	-2%	?	0%	80
Cc1ccc(C(=O)Nc2cnn(-c3ccc(C(=O)N(C)Cc4n[nH]c5c4CCCC5)cc3)c2)c(C)c1	?	.	.	15%[9.04 µM]	.	.
c1ccc2c(N3CCNCC3)nsc2c1	13µM*	-2%	17%	10µM*	-9%	-54*
Cn1c(=O)[nH]c2nncnc2c1=O	6%	4%	-24%	-10%	-33%	63
Cc1ccc(/C=C2\C(=O)NC(=S)N(c3ccc(F)cc3)C2=O)s1	5.8µM*	4%	-22%	2.9µM*	6%	-108*
C=CCn1c(O)c(/C=C2/C=CC=N2)c(=O)[nH]c1=O	?	-3%	?	?	-33%	15
CCN(CC)C(=O)Oc1ccc2cc(Br)ccc2c1	?	1%	-19%	-30%	6%	-11
C[C@H]1C[C@H]2[C@@H]3CCC4=CC(=O)C=C[C@]4(C)[C@@]3(F)[C@@H](O)C[C@]2(C)[C@@]1(O)C(=O)CCl	0.053µM*	.	.	-97%	.	.
O=c1[nH]c2ccccc2c(=O)n1-c1ccc(Cl)cc1Cl	18µM*	6%	15%	16µM*	-29%	-9
c1ccc(N2CCCC3(CCNCC3)C2)nc1	16µM*	.	.	?	.	.
CCn1nc(/C=C/c2ccccc2)nc2c(=O)n(C)c(=O)nc1-2	2.1µM*	-2%	0.4µM*	1.6µM*	0.89µM*	-110*
CC1(C)C(=O)C=C[C@]2(C)[C@H]3CC[C@@]4(C)[C@H](c5ccoc5)OC(=O)[C@H]5O[C@]54[C@]3(C)[C@H](O)C[C@@H]12	-20%	4%	-9%	-5%	15%	20
OC(Cc1ccccc1)(c1ccccc1)C1CN2CCC1CC2 (stereo unspecified)	16µM*	2%	8%	15µM*	-37%	-14
CN1C(=O)CC(=O)N(c2ccccc2)c2cc(Cl)ccc21	-12%	.	.	-18%	.	.
CCCCCC1CC(CC(=O)NC(=S)Nc2ccc([N+](=O)[O-])cc2)C(=O)O1 (stereo unspecified)	-16%	?	0%	-30%	-14%	18
CCOc1ccc(Cn2c(=O)oc3ccc(C)cc32)cc1OC	?	-2%	-11%	?	-21%	-12
Cc1ccc(C(O)P(=O)(OCCC(C)C)c2ccc(N(C)C)cc2)cc1 (stereo unspecified)	-17%	0%	?	?	-40%	-16
C[C@@H]1O[C@@H](O[C@@H]2C=C3CC[C@@H]4C(CC[C@]5(C)[C@@H](c6ccc(=O)oc6)CC[C@]45O)[C@@]3(C)CC2)[C@H](O)[C@H](O)[C@H]1O (stereo partly specified)	0.16µM*	-5%	0.28µM*	0.16µM*	-53%	-56*
CCC[N+]12CCC(CC1)C(=C(c1ccccc1)c1ccccc1)C2	21µM*	7%	6%	15µM*	6%	i
COC(=O)C1=C(c2ccccc2OCc2ccccc2)C[C@@H]2CC[C@H]1N2C(=O)NCc1ccc(OC)c(OC)c1	21µM*	0%	1%	16µM*	5%	-8
CCNC(C)Cc1cccc(C(F)(F)F)c1 (stereo unspecified)	-15%	.	.	2%	.	.
O=C1N[C@@H](Cc2ccccc2)C(=O)N2[C@H]1C[C@H]1c3ccccc3N(OOSc3ccccc3)[C@H]12	16µM*	-3%	-3%	21µM*	-12%	54
